Values without a mark were called inactive. Inconclusive results are not listed. Calls of active or inactive are those of the source. Unless noted, calls follow the shape of the dose curve; as a rule, active = well fitted curve in the direction sought with a large enough effect in the repeat runs; inconclusive = weak or mixed curves; inactive = no such curve, though single readings can be large; an effect the other way counts as inactive or inconclusive.

Assay [1] deals with Progesterone receptor (Homo sapiens) (UniProt P06401). Nature of the assay: qHTS assay to identify small molecule agonists of the progesterone receptor (PR) signaling pathway (AID 1346784; calls by dose curve; also: nearly all actives have a fitted effect of over 30% in size). In a few lines:
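HEK 293T PR-UAS-bla reporter cells, 2% charcoal-stripped FBS; 6 hr settle at 37C/5% CO2, compound (DMSO) 16 hr, LiveBLAzer B/G FRET substrate 2 hr RT, fluorescence intensity read.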
A general note: qHTS replaces the single test concentration by a dilution series.

For assay [2] the target is unchanged. The assay is described as follows: qHTS assay to identify small molecule antagonists of the progesterone receptor (PR) signaling pathway (AID 1346795; active = well fitted inhibition curve with a large enough effect in the signal ratio in the repeat runs, not every such curve was filed as active; the % refers to the signal ratio). In a few lines:
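Beta-lactamase reporter, HEK293T PR-UAS-bla line; 2% charcoal-stripped FBS; 6 hr pre-incubation, 37C/5% CO2. Compound + R5020 1 nM final, 16 hr. LiveBLAzer B/G FRET substrate, 2 hr RT; fluorescence intensity read.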

Assay [3] can be described thus: qHTS assay to identify small molecule antagonists of the progesterone receptor (PR) signaling pathway - cell viability counter screen (AID 1346798). Also: series mostly up to about 92 µM; nearly all actives have a fitted effect of over 50% in size. The method, boiled down: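 Luminescence readout (CellTiter-Glo, 30 min, RT) of viability in PR-UAS-bla HEK293T cells exposed to compound and R5020 agonist for 16 hr at 37C, 5% CO2; run in the same wells as the beta-lactamase reporter read.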

Assay [4] can be described thus: qHTS assay to identify small molecule agonists of the progesterone receptor (PR) signaling pathway - cell viability counter screen (AID 1346799; calls by dose curve; also: nearly all actives have a fitted effect of over 45% in size). The method, boiled down: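 HEK293T PR-UAS-bla, 3,000 cells/well, 2% charcoal-stripped FBS; 6 h settle, compound 16 h at 37C/5% CO2; LiveBLAzer 2 h RT, then CellTiter-Glo 30 min RT, luminescence read.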
Assay [5] can be described thus: qHTS assay to identify small molecule agonists of the TGF-beta/Smad signaling pathway - cell viability counter screen (AID 1346829). Also: top concentration of the series differs between compounds; nearly all actives have a fitted effect of over 45% in size. In a few lines:
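CellTiter-Glo luminescence readout; SBE-bla HEK 293T cells, overnight plating, compound 5 hr at 37 C/5% CO2, then bla substrate 2 hr RT, then CellTiter-Glo 30 min RT.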

Assay [6] is described as follows: qHTS assay to identify small molecule agonists of the TGF-beta/Smad signaling pathway (AID 1346859; active = well fitted activation curve with a large enough effect in the signal ratio in the repeat runs, not every such curve was filed as active; the % refers to the signal ratio; also: series mostly up to about 77 µM). In a few lines:
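Read-out: fluorescence at 460 and 530 nm (405 nm excitation) after a 2 hr room-temperature incubation with beta-lactamase FRET substrate. SBE-bla HEK 293T cells had been treated with test compounds for 5 hr at 37 C.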

For assay [7], the target named is Thyrotropin-releasing hormone receptor (Homo sapiens) (UniProt P34981). The assay is described as follows: qHTS assay to identify small molecule agonists of the thyrotropin-releasing hormone receptor (TRHR) signaling pathway (AID 1346891; calls by dose curve;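 also: HEK293 cells expressing TRHR with calcium dye readout; series mostly up to about 58 µM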). In a few lines: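 HEK293/TRHR cells, 1500 per well, 18 h 37 °C; Ca dye 2 h 37 °C; pin-tool compound addition (agonist mode); kinetic fluorescence 3 min, 1 s reads; 15 concentrations, triplicate.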
Sequence of Thyrotropin-releasing hormone receptor (Homo sapiens) (P34981 whole entry, looked up): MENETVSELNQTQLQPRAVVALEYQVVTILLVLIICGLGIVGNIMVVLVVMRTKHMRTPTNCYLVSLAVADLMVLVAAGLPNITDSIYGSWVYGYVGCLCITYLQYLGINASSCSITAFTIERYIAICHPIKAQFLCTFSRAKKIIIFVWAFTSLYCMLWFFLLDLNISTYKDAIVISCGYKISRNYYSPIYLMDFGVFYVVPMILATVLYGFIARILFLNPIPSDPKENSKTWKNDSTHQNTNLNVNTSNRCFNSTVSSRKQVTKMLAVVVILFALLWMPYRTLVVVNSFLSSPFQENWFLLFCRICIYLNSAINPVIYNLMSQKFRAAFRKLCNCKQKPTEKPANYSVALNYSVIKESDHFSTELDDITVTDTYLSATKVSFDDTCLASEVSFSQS

Assay [8] can be described thus: Human pregnane X receptor (PXR) small molecule agonists, qHTS cell viability counter screen (AID 1346977). Also: nearly all actives have a fitted effect of over 50% in size. In a few lines: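 Fluorescence read-out (CellTiter-Fluor) of viability in PXR-Luc HepG2 cells, multiplexed with the luciferase agonist read. Compounds in DMSO added after 5hr plating; 24hr total exposure at 37C, 5% CO2.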
The nature of assay [9]: Caspase-3/7 induction in HepG2 cells by small molecules, qHTS assay (AID 1346978). Also: nearly all actives have a fitted effect of over 15% in size. The method, boiled down: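 Wild-type HepG2 cells (2,000/well) were settled 5 h at 37 C, 5% CO2, then exposed to compounds in DMSO for 17 h. Caspase-3/7 activity was read by luminescence 30 min after adding Caspase-Glo 3/7 reagent at room temperature.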
A short description of assay [10]: Caspase-3/7 induction in CHO-K1 cells by small molecules, qHTS cell viability counter screen (AID 1346979). Also: nearly all actives have a fitted effect of over 35% in size. In a few lines:
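CHO-K1 wt, 1,500 cells/well; 5hr pre-incubation 37C/5% CO2; compound pin transfer (DMSO); 16hr exposure; CellTiter-Fluor added, 1hr, fluorescence read.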

Assay [11] can be described thus: Caspase-3/7 induction in CHO-K1 cells by small molecules, qHTS assay (AID 1346980). Also: nearly all actives have a fitted effect of over 15% in size. In a few lines:
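Wild-type cells were seeded at 1,500 per well and settled 5 hr at 37 C, 5% CO2, then exposed to DMSO-dissolved compounds for 17 hr. Caspase-Glo 3/7 reagent was added, and luminescence was read after 30min at room temperature.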

The nature of assay [12]: Caspase-3/7 induction in HepG2 cells by small molecules, qHTS cell viability counter screen (AID 1346981). Also: series mostly up to about 92 µM; nearly all actives have a fitted effect of over 30% in size. The method, boiled down:
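Steps: seed 2,000 HepG2 cells per well; incubate 5 hr at 37 C; pin-add compounds in DMSO; incubate 16 hr; add CellTiter-Fluor; after 1 hr at 37 C and 5% CO2, read fluorescence.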

In assay [13] the target is Nuclear receptor subfamily 1 group I member 2 (Homo sapiens) (UniProt O75469). The assay is described as follows: Human pregnane X receptor (PXR) small molecule agonists, qHTS assay (AID 1346982). Also: nearly all actives have a fitted effect of over 35% in size. In a few lines:
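Agonist mode qHTS: PXR-Luc HepG2 cells plated 5 hr before DMSO-dissolved compounds were pinned in, cultured 24 hr at 37 C, 5% CO2; ONE-Glo luminescence readout.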

Assay [14] addresses Cytochrome P450 2D6 (Homo sapiens) (UniProt P10635). The assay is described as follows: Cytochrome P450 Family 2 Subfamily D Member 6 (CYP2D6) small molecule antagonists: luciferase reporter qHTS assay (AID 1671196). Also: nearly all actives have a fitted effect of over 50% in size. Also: potency is read from the fitted curve at half-maximal effect. As to activity change, negative = inhibition: series mostly up to about 120 µM. The method, boiled down:
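P450-Glo format: CYP2D6 converts a proluciferin substrate to luciferin in an NADPH-driven reaction lasting 1 h at room temperature. Light output, proportional to CYP2D6 activity, reflects interference by test chemicals.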

In assay [15] the target is Cytochrome P450 2C19 (Homo sapiens) (UniProt P33261). The assay is described as follows: Cytochrome P450 Family 2 Subfamily C Member 19 (CYP2C19) small molecule antagonists: luciferase reporter qHTS assay (AID 1671197). Also: series mostly up to about 120 µM; nearly all actives have a fitted effect of over 65% in size. The method, boiled down:
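Enzyme-substrate mix with proluciferin substrate (P450-Glo CYP2C19 system) preincubated with compounds 10 min at room temperature; NADPH regeneration solution added, 37C for 1 h; detection reagent stops reaction, luminescence read after 20 min. Ketoconazole positive control.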
(In a reporter assay the amount or activity of a reporter protein is the signal.)

Assay [16] is described as follows: qHTS assay to identify small molecule antagonists of the TGF-beta/Smad signaling pathway - cell viability counter screen (AID 1346824). Also: nearly all actives have a fitted effect of over 50% in size. The method, boiled down:
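SBE-bla HEK 293T cells were plated overnight at 37 C, then given compounds in DMSO plus TGF-beta1 (added as 0.25 ng/mL solution) for 5 hr. After the bla read, CellTiter-Glo was added to the same wells and luminescence read after 30 min at room temperature.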

Assay [17] concerns the target Nuclear receptor subfamily 1 group I member 2 (Rattus norvegicus) (UniProt Q9R1A7). The assay is described as follows: Rat pregnane X receptor (rPXR) activation by small molecules, qHTS assay (AID 1346983). Also: nearly all actives have a fitted effect of over 20% in size. The settings on record: rPXR luciferase reporter cells, One-Glo luminescence, 24 h; hits give high values. In a few lines: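 Cell-based rPXR luciferase reporter assay, 2,000 cells per well, rested 5hr at 37 C before compound addition in DMSO, then 24 hr at 37 C. One-Glo reagent was added and luminescence read after 30 min at room temperature.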

Assay [18] concerns the target Nuclear receptor subfamily 1 group I member 2 (Homo sapiens) (UniProt O75469). Nature of the assay: CYP3A4 induction through human pregnane X receptor (PXR) by small molecules, qHTS assay (AID 1346984). Also: nearly all actives have a fitted effect of over 40% in size. The method, boiled down: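 Steps: seed DPX-2 cells, 5 hr at 37C; pin-transfer compounds; 24 hr at 37C; add Luciferin-IPA (3uM final), 3 hr at 37C; add One-Glo, 30 min RT; read luminescence.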

For assay [19] the target is unchanged. Nature of the assay: Human pregnane X receptor (PXR) activation by small molecules, qHTS assay (AID 1346985). Also: nearly all actives have a fitted effect of over 40% in size. The method, boiled down: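 DPX-2 cells (HepG2 co-transfected with a PXR response element and a CYP3A4-promoter luciferase construct) were seeded at 2,000 per well, rested 5 hr at 37C, then exposed to DMSO-dissolved compounds for 24 hr. Activation was read as luciferase luminescence.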

Assay [20] addresses Thyrotropin-releasing hormone receptor (Homo sapiens) (UniProt P34981). Nature of the assay: qHTS assay to identify small molecule antagonists of the thyrotropin-releasing hormone receptor (TRHR) signaling pathway (AID 1346877; active = well fitted inhibition curve with a large enough effect in the repeat runs, not every such curve was filed as active; also: series mostly up to about 51 µM). The method, boiled down:
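Cells (TRHR-HEK293) are plated and kept 18 h at 37 °C/5% CO2. A calcium-sensitive dye is added for 2 h, compound follows for 5 min at room temperature, and TRH is then given at 1 nM final.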
% is scaled to controls: 0 for no effect and ±100 for the full control effect.

Sequence of Cytochrome P450 2C19 (Homo sapiens) (P33261 whole entry, looked up): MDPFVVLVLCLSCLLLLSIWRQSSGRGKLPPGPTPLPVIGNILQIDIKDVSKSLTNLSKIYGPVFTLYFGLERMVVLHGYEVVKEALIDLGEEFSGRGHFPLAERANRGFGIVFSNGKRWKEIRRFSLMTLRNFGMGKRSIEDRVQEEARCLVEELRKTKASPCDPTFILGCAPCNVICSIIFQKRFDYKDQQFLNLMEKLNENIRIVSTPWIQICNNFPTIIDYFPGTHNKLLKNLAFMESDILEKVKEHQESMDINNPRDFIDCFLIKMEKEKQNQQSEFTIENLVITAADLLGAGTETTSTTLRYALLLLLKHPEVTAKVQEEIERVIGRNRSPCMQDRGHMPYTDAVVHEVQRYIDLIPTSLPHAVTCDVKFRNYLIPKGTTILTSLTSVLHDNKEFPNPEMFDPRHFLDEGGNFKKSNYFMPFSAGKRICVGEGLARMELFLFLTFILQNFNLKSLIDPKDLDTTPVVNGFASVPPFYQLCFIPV
Sequence of Cytochrome P450 2D6 (Homo sapiens) (P10635 whole entry, looked up): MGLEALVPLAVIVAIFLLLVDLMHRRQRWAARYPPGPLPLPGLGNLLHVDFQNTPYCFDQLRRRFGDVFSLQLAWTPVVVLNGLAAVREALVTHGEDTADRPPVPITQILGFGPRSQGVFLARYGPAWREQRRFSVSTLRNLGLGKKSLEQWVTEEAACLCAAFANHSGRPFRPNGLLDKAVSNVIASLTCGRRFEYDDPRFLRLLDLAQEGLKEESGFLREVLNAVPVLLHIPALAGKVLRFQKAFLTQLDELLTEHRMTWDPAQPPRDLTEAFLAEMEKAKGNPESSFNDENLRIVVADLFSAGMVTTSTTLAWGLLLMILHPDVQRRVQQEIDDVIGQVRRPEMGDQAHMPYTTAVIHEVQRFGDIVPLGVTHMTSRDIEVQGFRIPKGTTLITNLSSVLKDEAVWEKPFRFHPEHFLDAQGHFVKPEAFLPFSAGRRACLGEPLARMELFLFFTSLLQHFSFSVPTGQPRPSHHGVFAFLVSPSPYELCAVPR
Sequence of Progesterone receptor (Homo sapiens) (P06401 whole entry, looked up): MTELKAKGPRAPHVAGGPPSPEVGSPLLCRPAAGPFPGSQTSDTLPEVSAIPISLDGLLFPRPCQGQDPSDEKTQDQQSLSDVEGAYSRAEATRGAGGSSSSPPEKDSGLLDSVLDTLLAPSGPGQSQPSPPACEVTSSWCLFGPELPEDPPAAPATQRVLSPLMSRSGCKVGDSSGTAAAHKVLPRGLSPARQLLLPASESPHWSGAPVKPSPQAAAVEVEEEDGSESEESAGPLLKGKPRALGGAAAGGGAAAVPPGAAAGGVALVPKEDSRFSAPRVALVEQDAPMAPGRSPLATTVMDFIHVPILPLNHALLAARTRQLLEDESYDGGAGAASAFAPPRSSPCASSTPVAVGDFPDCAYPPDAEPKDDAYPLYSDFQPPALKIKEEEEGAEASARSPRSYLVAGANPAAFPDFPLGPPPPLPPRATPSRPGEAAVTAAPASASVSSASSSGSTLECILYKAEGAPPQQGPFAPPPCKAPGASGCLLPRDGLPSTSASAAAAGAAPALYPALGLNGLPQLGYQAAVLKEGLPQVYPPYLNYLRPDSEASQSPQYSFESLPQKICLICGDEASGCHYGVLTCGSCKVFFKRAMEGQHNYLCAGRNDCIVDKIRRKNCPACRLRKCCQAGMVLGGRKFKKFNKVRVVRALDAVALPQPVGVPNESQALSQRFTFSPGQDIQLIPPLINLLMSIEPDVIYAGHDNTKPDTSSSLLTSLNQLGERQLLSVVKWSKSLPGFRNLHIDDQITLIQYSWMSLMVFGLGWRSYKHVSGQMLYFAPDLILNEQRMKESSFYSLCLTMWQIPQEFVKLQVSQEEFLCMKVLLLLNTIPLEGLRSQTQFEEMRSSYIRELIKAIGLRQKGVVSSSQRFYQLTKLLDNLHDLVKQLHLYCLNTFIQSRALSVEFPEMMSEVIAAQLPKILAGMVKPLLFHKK
Sequence of Nuclear receptor subfamily 1 group I member 2 (Homo sapiens) (O75469 whole entry, looked up): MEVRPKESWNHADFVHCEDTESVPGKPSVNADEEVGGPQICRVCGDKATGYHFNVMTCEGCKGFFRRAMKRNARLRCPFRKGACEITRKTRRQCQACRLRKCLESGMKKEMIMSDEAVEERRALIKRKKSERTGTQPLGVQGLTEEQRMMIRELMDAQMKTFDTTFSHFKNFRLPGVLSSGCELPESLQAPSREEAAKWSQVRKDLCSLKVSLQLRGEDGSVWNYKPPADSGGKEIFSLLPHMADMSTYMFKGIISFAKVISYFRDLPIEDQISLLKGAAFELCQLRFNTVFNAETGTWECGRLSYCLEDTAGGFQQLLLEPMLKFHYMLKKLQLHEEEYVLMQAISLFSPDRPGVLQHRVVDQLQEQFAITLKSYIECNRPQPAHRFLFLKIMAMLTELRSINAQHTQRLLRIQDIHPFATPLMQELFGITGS
Sequence of Nuclear receptor subfamily 1 group I member 2 (Rattus norvegicus) (Q9R1A7 whole entry, looked up): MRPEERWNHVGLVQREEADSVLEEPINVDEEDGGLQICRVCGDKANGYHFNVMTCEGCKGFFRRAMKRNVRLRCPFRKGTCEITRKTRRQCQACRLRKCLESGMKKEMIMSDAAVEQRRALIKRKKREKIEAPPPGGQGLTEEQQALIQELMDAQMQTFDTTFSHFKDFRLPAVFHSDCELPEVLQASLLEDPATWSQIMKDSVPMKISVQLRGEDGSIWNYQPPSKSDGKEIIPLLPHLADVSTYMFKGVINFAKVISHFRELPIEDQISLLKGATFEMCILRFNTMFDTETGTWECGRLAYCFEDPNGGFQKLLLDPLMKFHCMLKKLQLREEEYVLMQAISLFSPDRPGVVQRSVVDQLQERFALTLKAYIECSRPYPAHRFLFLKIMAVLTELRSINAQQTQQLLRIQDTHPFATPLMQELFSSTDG

Consider `CN(C)CCCNCCCN(C)C`, for which the Potency entry in assay [1], in assay [2], in [3], in assay [4], in [8] and in [9] was “inactive” each time. Also, the Potency entry in assay [10], in assay [12], in [13] and in assay [15] was “inactive” each time. Besides, the result in assay [5], in assay [6], in assay [7] and in assay [11] was inactive. In addition, the Potency in assay [14] was 20 µM (active).

With `O=C(O)CN(CCOCCOCCN(CC(=O)O)CC(=O)O)CC(=O)O`, the figures for the activation in assay [1], in assay [6] and in assay [13] were -1.13% [at 0.349 µM], 3.14% [at 0.29 µM] and -3.68% [at 0.349 µM], respectively. Further, the values for the activity change, negative = inhibition in [2], in assay [14] and in assay [15] were 0.191% [at 0.348 µM], -9.59% [at 0.435 µM] and -11.6% [at 0.435 µM], respectively. Besides, the activity change, negative = cytotoxicity in [3] is 5.83% [at 0.348 µM]; in assay [4], 5.81% [at 0.349 µM]; in assay [5] it was 0.742% [at 0.29 µM]; in [8], 6.91% [at 0.349 µM]; in assay [10] it was 10.9% [at 0.349 µM]. The viability change, negative = cytotoxic in assay [16] was 3.24% [at 0.29 µM]. In [9], the caspase activation was -0.864% [at 0.349 µM]. Besides, the caspase-3/7 activation in assay [11] is 0.707% [at 0.349 µM].

Consider `CCCc1cc(C(N)=S)ccn1`, for which the Potency entry in [1], in [2], in assay [3], in [4], in [16] and in [8] was “inactive” in each case. Moreover, the Potency entry in assay [9], in assay [12], in assay [13], in [18], in [19] and in [14] was “inactive” in each case. The molecule was classed as inactive in assay [5], in [6] and in assay [11]. The max activation in [17] is 0.144%.

For the molecule `COC(=O)NN`, the Potency result in [1], in assay [2], in assay [3], in assay [16], in assay [8] and in [9] was “inactive” each time. Also, the Potency entry in assay [10], in assay [12], in assay [13] and in assay [14] was “inactive” each time. Further, the call in assay [5], in assay [6], in assay [20], in [7] and in assay [11] was inactive.

`ClC(Cl)(Br)Br`: the Potency result in assay [1], in assay [2], in assay [3], in [4], in assay [16] and in assay [8] was “inactive” each time. The Potency entry in [9], in assay [10], in assay [13] and in assay [15] was “inactive” each time. The result in assay [5], in [6] and in assay [11] was inactive. Also, in [14], the Potency is 39.2 µM (active).

Regarding `CCC=O`, the Potency result in [1], in [2], in assay [3], in [4], in assay [16] and in assay [8] was “inactive” in each case. Besides, the Potency entry in assay [9], in assay [10], in assay [12], in assay [13], in assay [14] and in [15] was “inactive” in each case. In addition, the outcome in [5], in assay [6] and in assay [11] was inactive.

`CCn1nc(C(=O)O)c(=O)c2cc3c(cc21)OCO3`: the Potency result in assay [1], in [2], in assay [3], in assay [4], in assay [16] and in assay [9] was “inactive” each time. Moreover, the Potency entry in assay [10] and in assay [12] was “inactive” throughout. For the same molecule, the molecule was called inactive in [5], in assay [6] and in assay [11].

Turning to `COC(C)(C)CCCC(C)CC=O` (centres undefined), the Potency result in assay [1], in [2], in [3], in assay [4], in assay [16] and in assay [8] was “inactive” in each case. Further, the Potency result in assay [9], in assay [13], in [14] and in [15] was “inactive” each time. Also, the result in [5], in [20], in assay [7] and in [11] was inactive.

Values taken from PubChem BioAssay (Tox21).
